Shown are actives, neighbours in structure and some others; about 4.2% of the full set was active somewhere.
ssDAF12 agonist – S. stercoralis DAF-12 nuclear receptor activators, primary screen, cell-based, luminescence, HEK293, GRIP1 co-expression, lit1-tk-luc | HEK293 ssDAF-12/GRIP1 lit1-tk-luc reporter; % of 3 µM dafachronic acid response | Nuclear hormone receptor DAF-12 (Strongyloides stercoralis) | activation, % at 6.8 µM | 370,000 tested, 1% active;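 active = activation above the mean over all tested compounds plus 3 SD, cut at about 0.9% in these data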;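 note: 0% = DMSO-only wells and 100% = 3 µM delta7-dafachronic acid wells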
SMARCA2 activ – SMARCA2 (BRM) function activators, primary screen, cell-based, luminescence, high throughput | MG213 cells, MMTV-luciferase reporter, dexamethasone, overnight | 370,000 tested, 1% active | activation, % at 9.1 µM | AID 652017, 2013; in the data active = activation above about 7.8%;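 note: 0% = vehicle wells and 100% = reference activator wells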
hgDAF12 agonist – H. glycines DAF-12 receptor agonists, primary screen, cell-based, luminescence, HEK293, GAL4 fusion, UAS-luciferase; HEK293 GAL4-hgDAF12 UAS-luciferase reporter, agonist luminescence; normalized to butyrate control; Nuclear hormone receptor DAF-12 (Heterodera glycines), GAL4 fusion; activation, % at 6.8 µM; 370,000 tested, 1.8% active;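 active = activation above a cutoff set at the mean of all screened compounds plus 3 SD, cut at about 10% in these data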;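 note: 0% = DMSO wells and 100% = sodium butyrate wells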
hcDAF-12 act – H. contortus DAF-12 nuclear receptor activators, primary screen, cell-based, luminescence, HEK293, lit1-tk-luc reporter. 370,000 tested, 1.4% active. activation, % at 6.8 µM. HEK293 hcDAF-12 lit1-tk-luc reporter; 0% DMSO, 100% Δ7-dafachronic acid;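 active = activation above the mean of all tested compounds plus 3 SD, cut at about 5.5% in these data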;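 note: 100% = response to 3 µM Δ7-dafachronic acid high control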
DAX1 StAR inh – DAX1 (NR0B1) inhibitors on StAR promoter, primary screen, cell-based, luminescence, SF-1 (NR5A1), full-length DAX-1; HEK293T StAR-luciferase reporter, SF-1/DAX-1 repression relief; inhibition, % at 6.8 µM; 370,000 tested, 1.1% active; AID 652010, 2013;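 active = inhibition above the mean over all tested compounds plus 3 SD, cut at about 3.6% in these data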;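 note: 0% = DAX-1 cells with DMSO and 100% = cells lacking DAX-1 with DMSO; higher inhibition means more luminescence from relief of DAX-1 repression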
Active calls of the source: *; x = no result shown.

SMILES	ssDAF12 agonist	SMARCA2 activ	hgDAF12 agonist	hcDAF-12 act	DAX1 StAR inh
O=C(NCC1COc2ccccc2O1)c1ccc(NC(=O)C(Cl)Cl)cc1 (stereo not drawn)	-1	-1	8	1	-1
CCOCC(=O)Nc1nc2ccccc2s1	0	5	10	3	1
CCOC(=O)c1c(C)[nH]c(C(=O)OCC(=O)Nc2cccnc2Cl)c1C	-1	-3	-3	-2	-2
O=C(Nc1ccc(F)cc1)OCCN1CCCC12CCC(c1ccccc1)CC2 (stereo not drawn)	-2	x	-1	-1	x
O=C(Nc1ccccc1)c1c(F)c(F)c(F)c(F)c1F	-1	1	0	0	-1
CN1CCN(C(=O)CNc2ccc(C(F)(F)F)cc2[N+](=O)[O-])CC1	0	-3	3	5.8*	0
CCCc1cc(C(=O)NC2CCCCC2)no1	0	3	13*	2	2
COC(=O)c1c(-c2ccccc2)csc1NC1=NS(=O)(=O)c2ccccc21	0	5	10	2	3.8*
N#C/C(=C(/O)CCl)c1nc2ccccc2[nH]1	1.0*	7	-6	5	-2
C/C(=N\Nc1nccnc1Cl)c1ccc(O)c(C)c1	0	4	12*	4	2
CN(CCO)C1CN(Cc2cn(Cc3ccccc3F)nn2)S(=O)(=O)C1 (stereo not drawn)	-1	0	0	-1	0
CCCC(=O)N1CCN(c2ccc(NC(=O)c3ccco3)cc2)CC1	-1	4	3	0	0
O=[N+]([O-])c1ccc(O)c(Nc2ncnc3ccc(Br)cc23)c1	-1	-3	-1	1	0
CC1(c2nnnn2Cc2ccccc2)CCSCC(=O)N1Cc1cccs1 (stereo not drawn)	-1	-1	-1	0	0
COc1cccc(Nc2nc(C)nc3c2oc2ccccc23)c1	-2	0	3	-2	0
O=C(Cc1ccccc1)N/N=C/c1ccc(-c2ccc([N+](=O)[O-])cc2)o1	-1	-1	2	0	0
CN(CCCOC(=O)c1cccs1)C1CN(Cc2cn(Cc3ccccc3Cl)nn2)S(=O)(=O)C1 (stereo not drawn)	-1	-2	1	-2	-1
C#CCSc1nnc(-c2cccc3ccccc23)o1	1.7*	-1	9	5	0
O=C(/C=C/c1cccc([N+](=O)[O-])c1)OCC(=O)N1CCN(C(=O)c2ccco2)CC1	0	-5	12*	0	-1
COCC(=O)N1CCCc2ccccc21	0	-1	4	6.3*	0
O=c1[nH]c2ccccc2nc1/C=C/c1ccccc1	1	7	12*	6.4*	3
COc1cccc(-c2nc(N3CC(C)CC(C)C3)c3ccccc3n2)c1O (stereo not drawn)	0	0	0	5.9*	0
COC(=O)CSc1nc2ccccn2c(=O)c1C=O	1.5*	4	5	6.3*	2
CC1(C(=O)Nc2ccc3c(c2)OCO3)CCN1C(=O)Cc1cccc2ccccc12 (stereo not drawn)	0	-3	-2	-2	0
COc1cccc(N/C=C/C(=O)c2ccc(Br)cc2)c1	0	3	11*	4	4.4*
SMILES	ssDAF12 agonist	SMARCA2 activ	hgDAF12 agonist	hcDAF-12 act	DAX1 StAR inh
O=C(/C=C(\Nc1cccc(Cl)c1)c1ccccc1)c1ccccc1	0	4	7	0	3.7*
COc1cc(NC(=O)C/C(C)=N/NC(=O)c2ccccn2)c(OC)cc1Cl	0	3	13*	4	2
O=C(NC1CCCCN(Cc2cccc(Cl)c2)C1=O)c1c(F)cccc1F (stereo not drawn)	-1	-2	0	-1	0
CSc1ccccc1OCc1cc(C(=O)N2CCCC2c2nonc2C)no1 (stereo not drawn)	0	5	13*	5.9*	1
NC(=O)c1cc2ccc(O)cc2oc1=Nc1ccccc1	0	7.9*	12*	4	4
CC(C)C1=CC2C3C(C(C(C)C)=CC(=O)[C@@]3(C)O)C1C(=O)C2(C)O (stereo partly drawn)	-1	-3	-2	0	1
O=S(=O)(c1ccc(F)cc1)N1CCN(CC2CC3C=CC2C3)CC1 (stereo not drawn)	-1	-2	0	6.5*	0
COc1ccc(C2=NOC(C(=O)O)C2)cc1 (stereo not drawn)	1.8*	3	3	5	1
CC(O)(c1ccc(F)c(F)c1)c1nc(-c2ccccc2)cs1 (stereo not drawn)	-2	-3	2	-1	-1
O=C(/C=C/c1cn(CC(O)CN2CCCCCC2)c2ccccc12)c1cccs1 (stereo not drawn)	-1	1	1	2	1
C=CCN(CC#Cc1ccc(C(F)(F)F)cc1)CC=C	-1	-1	-4	3	0
COc1ccc(-c2cc(C(=O)Nc3ccc(C(N)=O)cc3)c3ccccc3n2)cc1	-1	6	11*	1	1
Cn1cnc(NCc2ccccc2)c1[N+](=O)[O-]	3.4*	-2	0	1	-1
CCC(=O)Oc1ccc(-c2nc(-c3cccnc3)no2)cc1	-1	1	11*	2	1
O=C(Nc1ccccc1)OC[C@@H]1CSCCS(=O)(=O)N1	0	0	1	1	3
CC(C)(C)OC(=O)NCc1ccccc1/C=C/S(=O)(=O)NC1CCCC1	-2	-3	-3	-2	-1
COC(=O)[C@H](CC(C)C)N(CCc1cn(Cc2ccc(C)cc2)nn1)S(=O)(=O)c1ccccc1Br	-1	-3	-1	-1	-2
O=C(CN1CCN(S(=O)(=O)c2ccc(Cl)cc2)CC1)NC1CCCC1	-1	-2	0	0	3.8*
O=C1CC(NNc2ccccc2)C(=O)N1c1ccccc1 (stereo not drawn)	0	-1	0	6.3*	1
COc1ccc(/C=N/NC(=O)CN2CCCc3ccccc32)c(OC)c1	0	-5	1	5.8*	0
COc1ccc2c(c1OC)C(=O)OC2Nc1nc(-c2ccc([N+](=O)[O-])cc2)cs1 (stereo not drawn)	1.6*	4	5	3	0
COc1ccc2c(=O)c(-c3ccc4c(c3)OCO4)coc2c1	1	6	17*	5.7*	3
Cn1cccc1/C=N/NC(=O)c1ccncc1	-1	-4	-1	6.2*	0
COc1cc(/C=N/N=C(\N)c2nonc2N)cc(OC)c1O	0	3	13*	1	2

Screens from PubChem.
